INHIBITION data for 114 compounds are collected here from ChEMBL document CHEMBL4513216, “Probing the Open Global Health Chemical Diversity Library for Multistage-Active Starting Points for Next-Generation Antimalarials” (ACS Infect Dis, 2020).

Each structure is given as a SMILES string. Out of some 69,000 compounds screened, about 8,600 (12%) showed an effect of 50% or more. Shown is part of a subset that was picked to be rich in strong results.

In the assay the test system is Plasmodium berghei. In words: Screen against P. berghei liver stage (PbLuc), transformed with Luciferase, at 10uM. Format: functional, HepG2. Conditions: tested at 10 uM.
On to `CCCN1CCC(Cc2noc(-c3ncccc3C)n2)CC1`, for which the INHIBITION is listed as 12.9%. For `CC(C)C(=O)N1CCCC(c2ncncc2-c2ccncc2)C1` (centres undefined) the value was 48.3%; for `CC(C)N(C)CC(=O)NCC(Cc1ccc(F)cc1)C(N)=O` (centres undefined), -16%. The figure for `CC(C)COC1CC2(CCN(C(=O)Cc3ccccn3)CC2)C1` is 64.7%; for `O=C(Nc1ccccc1-c1ccccc1)NC1CCC2(C1)OCCO2` (centres undefined) it is -6.67%; for `Cc1ccc(N2CCN(C)c3ncccc3C2)nn1` it is 48.2%.

Turning to `O=C(c1ccoc1)N1Cc2cnn(CC3CC3)c2C(COCC2CC2)C1` (centres undefined), the INHIBITION is listed as 22.6%. The figure for `c1cc2n(n1)CC(CNCc1ccc(OC3CCCC3)nc1)CN2` (centres undefined) is 41.5%; for `C[C@]1(O)CN(Cc2ncc[nH]2)CC[C@@H]1Oc1cccc(F)c1` it is 61.9%. For `CCCN1C(=O)c2ccccc2C1OC` (centres undefined) the value was 28.7%; for `Cc1cccnc1NC(=O)c1ccc(-n2ncc(C#N)c2N)cc1`, 25.6%; for `CCOCC1CN(C(=O)c2cccs2)Cc2cnn(CC3CC3)c21` (centres undefined), 14.6%. For the compound `CN(C)CCN(Cc1ccc(Cl)cc1)C(=O)c1cc[nH]n1`, the INHIBITION is on record as 10%. The figure for `Cn1cc(C(=O)OCC(N)=O)c(-c2ccc(F)cc2F)n1` is 58.6%; for `CN1CCN(Cc2c(Cl)ccc(O)c2Cl)CC1C(=O)O` (centres undefined) it is -27.6%; for `CCOCc1ncn2c1CN(C(=O)c1ccoc1)CC2` it is 39.2%. For `NC(=O)CN1CCCN(C(=O)Cc2ccc(F)cc2)CC1`, the INHIBITION stood at 5.03%. For the compound `O=C(NCC1(O)COCCN(Cc2cccc(O)c2)C1)c1cscn1` (centres undefined), the INHIBITION was -19.7%. For the compound `CCOC(C)c1nccn1Cc1noc(CC)n1` (centres undefined), the INHIBITION is 8.41%. For `CCOCC1CN(S(=O)(=O)c2cccc(C)c2)Cc2nccn2C1` (centres undefined), the INHIBITION came out at 13.1%. Regarding `c1cnc(N2CCN(C3CCC[C@@H]4CN(CC5CC5)C[C@H]34)CC2)nc1` (some centres undefined), the INHIBITION came out at -34.7%. With `CCNc1nnc(SCC(=O)N2CCN(Cc3ccc(Cl)s3)CC2)s1`, the INHIBITION was found to be 40.5%. For `OC(COCc1ccc(Cl)cc1)CN1CC(n2cccn2)C1` (centres undefined) the value was -3.6%; for `O=C([C@H]1CC[C@@H]2[C@@H](CCN2Cc2nccs2)O1)N1CCOCC1`, -1.12%.

As to `CSc1ccc(C(=O)N2CCOCC2c2c(C)nn(C)c2C)o1` (centres undefined), the INHIBITION is reported as 23.4%. Turning to `O=C1CN(C(=O)C2CN(c3ccc(F)cc3)CCO2)CCN1` (centres undefined), the INHIBITION amounted to -19.925%. For `Cc1cnc(CN(Cc2cccc(O)c2)CC2CC2)cn1` the value was 65.9%; for `CS(=O)(=O)CCC(=O)N(Cc1c(F)cccc1F)C1CCCC1`, 55%; for `Cc1csc([C@@H]2C[C@@H]3CCN(C(=O)c4cc(C)on4)C[C@H]3O2)n1`, 5.53%.

With `COc1cccc(CCNS(=O)(=O)c2ccc(NC(C)=O)cc2)c1`, the INHIBITION is 22.9%. Regarding `Cc1[nH]c2ccccc2c1-c1ccnc(NC[C@H](O)CO)n1`, the INHIBITION was 27.8%.

`O=C(c1ccncc1F)N1CCCC(c2nccn2CC2CCC2)C1` (centres undefined): the INHIBITION is on record as 36.8%.

Take `CCS(=O)(=O)N1CCCC2(COCCN(c3nnc(C)o3)C2)C1` (centres undefined): the INHIBITION is listed as 29.8%. Take `CCOc1ccnc(N2CCN(C(=O)c3ccncc3)CC2)n1`: the INHIBITION is 34.7%. For `O=C(Nc1cccc(CN2CCOC2=O)c1)N1CCOCC1` the value was 5.14%; for `Cc1ccc(-n2cc(CN3CCN(C)[C@@H]4CS(=O)(=O)C[C@@H]43)cn2)cc1`, 29.1%; for `CCc1ccc(CN2CC[C@H]3C[C@H](c4nnc(C)[nH]4)O[C@@H]3C2)o1`, -11.5%. For `Cc1cc(NC(=O)NCCc2ccc(S(N)(=O)=O)cc2)n(C)n1` the value was -193%; for `c1ccc(CN2Cc3nccn3CC(Cn3cncn3)C2)nc1` (centres undefined), -37.9%. Consider `COc1c(CNCCC(=O)NC2CCCC2)c(C(C)C)nn1C`, for which the INHIBITION is 21%. The figure for `CCC1=NC2(CCC(C(=O)Nc3ccc(F)cc3)CC2)C(=O)N1C` (centres undefined) is 42.4%; for `NC(=O)NC(=O)CCSc1ccccc1Cl` it is 55.9%. As for `Cc1ccc(C(C)N(C)Cc2nc3c(cnn3C)c(=O)[nH]2)cc1` (centres undefined), the INHIBITION is 52.1%. Regarding `CS(=O)(=O)N1CCOC2(CCCN(c3cnccn3)C2)C1` (centres undefined), the INHIBITION is recorded as -14%. For `CC(=O)N1CCCN(S(=O)(=O)c2cc3ccccc3o2)CC1` the value was 16.6%. On to `CC(C)N(Cc1ccccn1)C(=O)CCC(=O)c1ccc(F)cc1F`, for which the INHIBITION is recorded as 36.9%. For `CCc1nccn1C1CCCN(C(=O)c2csc(NC(C)=O)n2)C1` (centres undefined), the INHIBITION was 20.1%. The figure for `O=C(Cn1nnn(-c2cccs2)c1=O)NCC1CCOC1` (centres undefined) is 13.7%; for `Cc1ccc(CN2C(=O)OCC2CO)c2ccccc12` (centres undefined) it is 40.3%.

For the compound `CCOC(=O)c1s/c(=N\C(=O)COc2cnc(C)cc2O)[nH]c1C`, the INHIBITION amounted to 3.52%.

On to `Cc1ccc2nc(C(=O)N3C[C@@H](C(=O)O)[C@H](c4cccnc4)C3)cn2c1`, for which the INHIBITION turned out to be -10.1%. The figure for `CC(C)C(C(=O)N1CCCN(Cc2nccn2C)CC1)N1CCCC1` (centres undefined) is 11.6%; for `Cc1cccc(CN2C(=O)CCC23CCN(Cc2nccn2C)CC3)n1` it is 37.2%. Take `Cc1cccc(Cc2cc(C)nc(C3CCCNC3)c2)c1` (centres undefined): the INHIBITION is 54.5%. For the compound `CN(C)S(=O)(=O)N1C[C@H]2CCC[C@@]2(COc2cccnc2)C1`, the INHIBITION is -16.9%. With `Cc1c(I)cccc1C(=O)NCc1ncc[nH]1`, the INHIBITION was 57%. As for `CC(C)c1noc(CCCC(=O)NCC2CCS(=O)(=O)C2)n1` (centres undefined), the INHIBITION is on record as 21.6%. For `Cc1cn2c(n1)C(CNCc1ccc(C)s1)CCC2` (centres undefined) the value was 51.1%; for `CCOC[C@]12COC[C@H]1CN(Cc1ccc(F)c(F)c1)C2`, 10.4%; for `Cc1ccoc1C(=O)NC1CCN(Cc2ccccc2C#N)CC1`, -9.37%. Turning to `CN(C)[C@H]1CCCCN(C(=O)c2cccc(N3CCS(=O)(=O)CC3)c2)C1`, the INHIBITION was 30.9%. The figure for `c1ccc(-c2noc(CN3CCC(c4ccn[nH]4)CC3)n2)cc1` is 35.1%; for `Cc1ccnc(CC(C)N(C)c2cc(C3CCNCC3)nc(C)n2)c1` (centres undefined) it is 36.9%; for `CC(=O)N1CCCC1c1cc(N2CCN(CC3CC3)CC2)cc(C)n1` (centres undefined) it is 45.6%. The figure for `COc1cccc(S(=O)(=O)NC(=O)COC2CCCCC2)c1` is 1.78%; for `CC(C)Oc1ccc(CNC(=O)CCN2C(=O)CCC2=O)cc1F` it is -38.75%; for `COc1ccc(C(=O)N(C)Cc2cccc(C#N)c2)c(OC)c1OC` it is 50.1%. The figure for `CCc1cnc(NCCS(=O)(=O)CC(C)C)nc1` is 53.7%; for `COc1cc(N2C[C@@H]3COC[C@@H](Cc4nc(C)no4)[C@@H]3C2)ncn1` it is 65.7%. Turning to `Cc1ccccc1C(C#N)NC(=O)CCCOc1cccnc1` (centres undefined), the INHIBITION is 31.2%. For `Cc1cccc(CN2CCN(c3ncnc4[nH]cnc34)CC2CCO)n1` (centres undefined) the value was 47.2%; for `CC(C)C[C@H](N)C(=O)N1CCSc2ccccc2C1`, 81.6%; for `COc1ccc(C2CCN(Cc3cscn3)CC2)cc1`, 37.7%. For `N#Cc1cccc(S(=O)(=O)N2CCCCC2CCN2CCCC2)c1` (centres undefined) the value was 51.3%; for `Cc1cccc(-c2nccnc2C2CCCN(C)C2)c1C` (centres undefined), 35.2%. Consider `O=C(O)[C@H]1OCC(=O)N(Cc2cccc(Cl)c2)[C@@H]1c1ccccc1`, for which the INHIBITION came to 22%. Take `CCc1nccn1C1CCCN(C(=O)c2ccc(NC3CC3)nc2)C1` (centres undefined): the INHIBITION is -40.0335%. `CCc1ncnc2c1CCN(Cc1ccc3c(c1)OCO3)CC2`: the INHIBITION is reported as -6.39%.

Turning to `CCCNCc1ccc(OCc2ccc3c(c2)OCCO3)cc1`, the INHIBITION amounted to 25.1%. As to `CCOC1CCN(C(=O)c2ccc(-c3cccc(C)c3)[nH]c2=O)CC1`, the INHIBITION came to -16%. Consider `N#Cc1ncn(CCS(=O)(=O)c2ccccc2)n1`, for which the INHIBITION was 65.4%. The figure for `Cc1ccc(N2C[C@@H](CN3CCOCC3)[C@@H](CO)C2)nn1` is 20.4%; for `COc1ccc(NC(C)C(=O)N2CCCC2)cn1` (centres undefined) it is 78.2%; for `COC(=O)c1cc(OCC2CCC2)cc(C(=O)N[C@@H]2CNCC[C@H]2O)c1` it is 11.9%. With `CN(Cc1ccco1)C1CCC12CCN(C(=O)C1CCOCC1)CC2` (centres undefined), the INHIBITION was found to be 43.2%. The figure for `COCCO[C@H]1CCN(c2ccc(C)nn2)[C@H]1Cc1cccnc1` is 5.68%; for `Cn1cc(CNC2CCc3c(ccc(=O)n3Cc3ccncc3)C2)cn1` (centres undefined) it is 42.1%; for `CCSCCn1cc(-c2ncc[nH]2)nn1` it is 59.1%. For `O=C(C1=CCCC1)N1CC[C@]2(C[C@H](OCc3cccnc3)CO2)C1` the value was 16.9%. The figure for `CC(=O)Nc1nc(C(=O)NCc2ccnc(N3CCCC3)c2)cs1` is 9.14%. Take `CCn1nc(CNC(C)(C)CO)c(-c2ccccc2)n1`: the INHIBITION was 20.9%. For `CNC(=O)c1cc(C)ccc1NCc1cn2cc(C)ccc2n1` the value was 29.6%; for `Cc1nnc2n1CCN(c1nc3ccccc3o1)C2`, 2.97%.

Consider `COCCN(Cc1cnn(C)c1)c1nc2c(s1)c(C)nn2C`, for which the INHIBITION came to 45.2%. For `Cc1cccc(S(=O)(=O)N2CC[C@H]3[C@H]2CCN3c2ncccn2)c1` the value was 5.36%. Consider `CC(C)n1[nH]c(=O)c2c1NC(=O)CSC2c1ccc(OCC(N)=O)cc1` (centres undefined), for which the INHIBITION amounted to 6.83%. `CNc1ccnc(NCCSc2nccn2C)n1`: the INHIBITION is listed as 44.3%. The figure for `O=C(c1cscn1)N1CCC2(CCN(Cc3nccs3)CC2)CC1` is 35.7%; for `CNc1cc(N2CCCC2CNCc2ccc(Cl)o2)ncn1` (centres undefined) it is 56.9%; for `O=C(NC1CCCC1)[C@@H]1C[C@@H]2CCN(Cc3ccoc3)C[C@H]2O1` it is 54.8%. With `Cn1cc(CN2C[C@@H]3CCCO[C@@H]3[C@H](NC(=O)CC3CC3)C2)cn1`, the INHIBITION worked out at 11.4%. For `Cc1ccc(-c2nnc(CNCCn3cccn3)o2)cc1` the value was 37.9%; for `Cc1cc(NCc2cn(C)nc2-c2cccnc2)n(C)n1`, -17.1%; for `CCCS(=O)(=O)N1C[C@@H]2CN(Cc3cnn(C)c3)CCO[C@@H]2C1`, 65.6%.

Regarding `CCOc1ccc(CNC(C)c2c(C)nn(C)c2C)cc1` (centres undefined), the INHIBITION was -88.5%.

For `Cc1cc(C)cc(OCCN(C)C(=O)NC(C)c2nncn2C)c1` (centres undefined), the INHIBITION is on record as 21.5%.

For `CC(CN1CCOCC1)OC(=O)c1ccccc1Cl` (centres undefined), the INHIBITION was 35.8%.

Turning to `COCCCC(=O)Nc1cc(Cl)c(Cl)cn1`, the INHIBITION was 79.8%.

For the compound `Cc1cc(CN2CCc3nc(N4CCOCC4)nc(O)c3CC2)c(C)s1`, the INHIBITION is listed as 90.7%.

Take `Cc1noc(C)c1CC(=O)NCC1(O)CCCN(c2ccccn2)C1` (centres undefined): the INHIBITION turned out to be 14.6%. The figure for `CN1CCN(CC2(O)CCN(C(=O)CCc3ccccc3F)C2)CC1` (centres undefined) is 16.705%. In the case of `Cc1ccccc1-c1noc(CN2CCn3c(nnc3C3CC3)C2)n1`, the INHIBITION came to 55.9%. The figure for `Cc1ccc(CN2CCc3c(CN(C)C)n[nH]c3C2)s1` is 13.7%; for `CN(Cc1noc(C(C)(C)C)n1)C1CCCN(c2cccnn2)C1` (centres undefined) it is 66.2%.
